ADAM17 inh – inhibitors of human ADAM17; recombinant ADAM17, EDANS/DABCYL FRET peptide cleavage; inhibition, % at 6.95 µM; 0.83% of 370,000 active;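 active = inhibition above the mean of compounds lying between control limits plus 3 SD, set per campaign, cut at about 8.5% in these data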;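 also: 0% = DMSO-only wells as the low control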
proKLK7 act – activates the human kallikrein-7 zymogen | P49862 | purified proKLK7, EDANS-DABCYL substrate fluorescence; 100% is mature enzyme control, 0% vehicle | activation, % at 7 µM | 0.9% of 370,000 active;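 active = activation above the mean of all tested compounds plus 3 SD, computed per campaign excluding outliers beyond control limits, cut at about 13% in these data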
ADAM10 inh – ADAM10 inhibition, QFRET primary screen. O14672. recombinant ADAM10, EDANS/DABCYL FRET peptide cleavage, 3 h. inhibition, % at 7 µM. 0.62% of 370,000 active. AID 720582;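 active = inhibition above a per-campaign cutoff equal to the mean of compounds falling between control-based bounds plus 3 SD, cut at about 20% in these data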;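 also: 0% = DMSO wells while the 100% control is not disclosed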
GC-A act – GC-A (human) enzyme activation | P16066 | HEK293 GC-A cells, cGMP TR-FRET, EC30 ANP; 0% at EC30 ANP, 100% saturating ANP | activation, % at 10 µM | 0.14% of 370,000 active; in the data active = activation above about 40%
NPR2 activator – GC-B (human) receptor activation; activation, % at 10 µM; HEK293-GC-B cells, CNP EC30, cGMP TR-FRET; 0% at EC30 CNP, 100% saturating CNP; 0.11% of 370,000 active;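 active = activation at 10 µM reaching about 35% in either raw or pattern-adjusted values, limit read from the data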
proKLK7 act conf – proKLK7 activation, confirmation | shares compounds with proKLK7 act | purified proKLK7, EDANS-DABCYL substrate fluorescence; scaled: vehicle 0, mature enzyme 100 | activation, % at 7 µM | 68% of 3,200 active | AID 686949;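 active = activation, as change over the incubation, above the mean of all tested compounds plus 3 SD, cut at about 13% in these data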
EDANS interfere – optically interferes with EDANS-DABCYL signal, flagging KLK7 hits | 80% of 3,200 active | shares compounds with proKLK7 act | activation, % at 7 µM | EDANS-DABCYL substrate fluorescence interference, no enzyme, 4 h; solvent 0%, active enzyme control 100% | AID 686952;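 active = activation above the all-compound mean plus 3 SD, ignoring values outside control-based bounds, cut at about 4.8% in these data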;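 also: value is the 4 h activation minus the activation read at time zero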
K7 EDANS ctr – optically interferes with EDANS-DABCYL fluorescence, kallikrein-7 activator counter-screen; shares compounds with proKLK7 act; EDANS-DABCYL peptide fluorescence interference, no enzyme; EC50, µM; 20% of 250 active; AID 720493;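 active = compounds that raise the fluorescence signal in this interference counterscreen, with EC50 at or below 10 µM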;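 also: intact quenched peptide substrate alone read at 355 nm excitation and 520 nm emission; signal is fluorescence gain from T0 to T4 after four hours at room temperature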
* marks the source's active call; other numbers are inactive results; i = inactive; nt = not tested or not shown. Rows were chosen to be rich in hits. Some 2.2% of all compounds tested hit in one or more screens of this group.

SMILES	ADAM17 inh	proKLK7 act	ADAM10 inh	GC-A act	NPR2 activator	proKLK7 act conf	EDANS interfere	others
CCCSC1=C(C#N)C(c2ccc(OC)cc2)C2=C(CC(C)(C)CC2=O)N1 (configuration not stated)	-13.3	16.5*	-39.1	0.1	2.2	-1.1	-0.6
CC[C@@]1(c2ccccc2)C(=O)N(C(=O)OC)N1C(=O)OC	-1.8	0.8	2.0	-7.2	-5.2	nt	nt
CCCC1CCC2(CC1)CCC2OC(=O)Nc1ccc(F)cc1 (configuration not stated)	-0.1	nt	5.8	3.2	-2.4	nt	nt
COC(=O)CSc1ccc2c(N)c(C(=O)OC)sc2c1	-48.5	45.1*	-184.3	8.2	1.2	26.8*	28.8*
CC(C)(C)OC(=O)n1ccc2ccc(-c3ccc4cc[nH]c4c3)cc21	-43.3	-3.9	-128.2	-3.0	-5.5	nt	nt
CCOP(=O)(OCC)/C(C#N)=C/c1cc(OC)ccc1OC	-33.1	42.4*	-89.5	2.9	-1.1	38.7*	38.6*
CCNC(=S)NNC(=O)c1csc(C)c1	-4.3	0.5	3.0	1.3	-3.4	nt	nt
COC(=O)c1cc2nc(-c3ccccc3)cc(C)n2n1	-63.4	5.2	-191.2	-3.8	-2.9	nt	nt
CCN1CCN(C(=O)c2cc3c(=O)n4ccccc4nc3s2)CC1	i	54.7*	i	6.6	2.6	44.4*	56.6*
CC(C)N1CCCCC(NC(=O)c2cccc(F)c2)C1=O (configuration not stated)	-1.4	0.6	2.0	5.3	10.9	nt	nt
C[C@@H]1COC(=O)[C@@H](CC(=O)OC(C)(C)C)C/C=C\C[C@@H](CC(=O)N[C@@H](CO)Cc2ccccc2)C(=O)N1	-3.4	0.1	5.4	3.8	5.8	nt	nt
Cc1ccc(-n2nc3ccc(N)cc3n2)cc1Cl	-70.9	-48.9	-185.9	37.1	-2.9	nt	nt
CN1CCN(NC(=O)c2cc(-c3ccc(Cl)s3)nc3ccccc23)CC1	-386.9	26.4*	i	-4.4	-2.7	-33.2	-24.1
COc1ccc(C2Nc3ccccc3C(=O)N2NS(C)(=O)=O)cc1OC (configuration not stated)	-209.9	58.9*	i	-0.6	0.1	21.6*	12.8*	K7 EDANS ctr=i
CN1C=CC2=C(C#N)C(N)C(C#N)(C#N)[C@H](c3ccccc3)[C@H]2C1 (some centres not stated)	-224.2	38.9*	i	2.0	3.7	22.0*	18.1*	K7 EDANS ctr=>69.5
CCOC(=O)c1csc(NC(=O)C2CCCN(S(=O)(=O)c3cccs3)C2)n1 (configuration not stated)	-3.3	-0.2	-3.6	3.2	-0.7	nt	nt
COc1ccccc1N(O)C1CC(=O)N(c2ccc(F)cc2)C1=O (configuration not stated)	0.7	6.3	11.8	0.4	2.2	nt	nt
CCOC(=O)CC1C(=O)NCCN1C(=O)c1cc2c(=O)n3cccc(C)c3nc2s1 (configuration not stated)	i	42.9*	i	8.4	7.2	25.1*	31.8*
Nc1nccnc1C(=O)OCC(=O)Nc1ccc2[nH]c(=O)[nH]c2c1	-21.5	27.1*	-92.2	-2.4	-0.8	53.1*	47.9*
Cc1cccc(C2Nc3ccccc3C(=O)N2c2ccc(F)cc2)n1 (configuration not stated)	-277.1	27.6*	i	-9.9	-8.7	22.5*	21.2*
Cc1nnc(NC(=O)c2cc(-c3ccco3)nc3ccccc23)s1	-74.2	23.5*	-248.1	-5.4	-4.7	4.5	9.9*
Clc1ccc(-c2cc(-c3nnc4sc(Cc5cccs5)nn34)[nH]n2)cc1	4.0	0.1	13.7	-1.9	-9.8	nt	nt
Cc1ccc(-c2nc3ncccn3c2NC(=O)Nc2ccc(F)cc2)cc1	-148.6	12.6*	i	4.5	4.2	-12.5	-6.5
COc1cccc2c3c(c(C)nc12)CC(C)O3 (configuration not stated)	-104.6	47.8*	-268.4	5.0	4.3	8.2	11.8*
CCCOC(=O)c1ccc(Oc2c(-c3ccc(OC)cc3O)n[nH]c2C)cc1	5.0	-0.3	17.1	7.8	12.0	nt	nt
SMILES	ADAM17 inh	proKLK7 act	ADAM10 inh	GC-A act	NPR2 activator	proKLK7 act conf	EDANS interfere	others
CN1CC(c2ccccn2)C2(SC(=S)N(Cc3ccccc3)C2=O)C12C(=O)Nc1ccccc12 (configuration not stated)	-7.6	-0.3	-2.5	0.8	-5.9	nt	nt
COc1cccc(CN2CC(C(=O)NCCc3cn4cccnc4n3)CCC2=O)c1 (configuration not stated)	-218.3	18.9*	i	1.2	-0.4	18.9*	14.1*	K7 EDANS ctr=9.68*
COc1ccc2c(C(=O)NCCCCO)c(-c3ccc(S(C)(=O)=O)cc3)sc2c1	i	48.6*	i	1.6	5.5	65.2*	82.2*
CCN(CC(=O)Nc1ccc(NC(C)=O)cc1)C(=O)CSCC(=O)Nc1ccc(C)cc1	1.1	0.0	8.9	2.6	-5.2	nt	nt
Cc1ccc(-c2cc(C(=O)N3CC(C)CC(C)C3)c3ccccc3n2)o1 (configuration not stated)	-68.2	-13.0	-200.2	-8.3	2.3	nt	nt
Cc1cc(C)n2c(Br)c(CN3CCCC(C)C3)nc2n1 (configuration not stated)	-72.5	14.9*	-314.0	-2.7	1.3	14.0*	15.6*
Cc1c2c(n3c(nc4ccccc43)c1C#N)N(CCCN(C)C)CC2	-321.0	63.0*	i	-1.6	1.4	1.9	7.4*
CCCOc1ccc(N2C(=O)CC(N(O)c3ccccc3)C2=O)cc1 (configuration not stated)	-5.9	111.6*	1.5	5.8	-2.8	120.0*	124.8*
COc1ccc(NC(=O)N(C)[C@H]2C[C@H]3c4[nH]c5ccccc5c4CCN3C(=O)[C@H]2[C@H](C)O)cc1	i	87.5*	i	7.4	11.8	8.5	9.5*
CCCCN(CC)CCCNC(=O)c1cc2cc3ccc(OC)cc3nc2o1	i	62.7*	i	0.8	-2.9	58.3*	72.2*
CCCC(=O)N1CCC1(C)C(=O)Nc1ccc2nccnc2c1 (configuration not stated)	-194.2	12.6*	i	-1.0	1.4	8.2	8.5*
Cc1oc2cc3oc(=O)c(CCC(=O)NCCCC(=O)O)c(C)c3cc2c1C	-114.3	13.7*	-371.0	7.8	-1.6	24.2*	22.4*
C[n+]1ccc(/C=C/c2c[nH]c3ccc(F)cc23)cc1	1.4	15.3*	-13.3	-16.5	-9.7	10.3	14.1*
COc1ccc(C2C3=C(CC(C)(C)CC3=O)N(C)C3=C2C(=O)CC(C)(C)C3)cc1	-307.0	35.4*	i	5.1	1.6	16.5*	24.9*
CN(C(=O)c1cccc(NC(=O)Cc2ccc(NC(=O)C3CCN(S(=O)(=O)c4cccc([N+](=O)[O-])c4)CC3)cc2)c1)C1CCCC1	4.2	-0.4	5.5	2.2	5.2	nt	nt
COC(=O)C[C@@H]1CC[C@@H]2[C@H](COc3ccc(NC(=O)c4ccc(F)c(F)c4)cc3C(=O)N2C)O1	0.6	0.9	-4.3	2.8	8.3	nt	nt
CN1c2ccccc2Oc2nnc(Cl)cc21	-206.4	13.2*	i	9.2	-0.8	28.4*	34.1*

Bioassay records: PubChem, several laboratories
